Screening results: PubChem BioAssay, National Center for Advancing Translational Sciences (NCATS)
Hits are enriched below; roughly 5.7% of the tested compounds scored in any of these assays.
HT1080-NT tox: qHTS for induction of synthetic lethality in tumor cells producing 2HG: qHTS for the HT-1080-NT fibrosarcoma cell line; HT-1080-NT fibrosarcoma viability, CellTiter-Glo ATP luminescence, 48 h; Potency, µM (top dose mostly 46.1 µM), for the others: at the highest dose activity, negative = less viability, usual class: cytotoxic; 360,000 tested, 1.6% active;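 further: NT is the 2HG producing partner of a matched IDH1 knockdown line; 0% = DMSO-treated cells and -100% = media-only wells without cells; nearly all actives have a fitted effect of over 55% in size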
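Read-out is CellTiter-Glo luminescence after 10 minutes at room temperature, following 48 hours' compound treatment of HT-1080-NT cells (750 cells/well, RPMI, 5% FBS, 37 degrees C).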
KB-3-1 cytotox: qHTS assay for MDR1-selective chemotherapeutics: Primary screen using the parental adenocarcinoma cell KB-3-1 | KB-3-1 viability, CellTiter-Glo ATP luminescence, 72 h | Potency, µM (highest dose often 46.1 µM), hits mostly cytotoxic | 400,000 tested, 1.4% active; further: nearly all actives have a fitted effect of over 60% in size
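Cytotoxicity measured as CellTiter-Glo luminescence after 72 h at 37 C. Compound titrations were pinned onto drug-naive KB-3-1 parental adenocarcinoma cells grown in DMEM with 10% FBS, and normalized data fitted to concentration-response curves.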
HT1080 IDH1KD tx: qHTS for induction of synthetic lethality in tumor cells producing 2HG: qHTS for the HT-1080-IDH1KD cell line | 360,000 tested, 2% active | AID 686971, 2013 | HT-1080 IDH1 knockdown viability, ATP luminescence, 48 h | Potency, µM (series often up to 46.1 µM), for inactives: at the top dose activity, negative = toxicity, actives largely listed as cytotoxic;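 further: 0% = DMSO wells and -100% = cell-free medium wells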
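CellTiter-Glo luminescence after 48 h compound exposure at 37 degrees C of IDH1-knockdown HT-1080 cells in 5% FBS RPMI. %Activity scaled between DMSO wells and cell-free media wells, with curves fitted and assigned curve classes.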
KB-V1 MDR tox: qHTS assay for MDR1-selective chemotherapeutics: Primary screen using the drug-selected MDR subline cells KB-V1. KB-V1 MDR cells viability, CellTiter-Glo, 72 h. Potency, µM (top dose mostly 46.1 µM), actives largely listed as cytotoxic. 400,000 tested, 3.4% active; further: nearly all actives have a fitted effect of over 60% in size
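KB-V1, DMEM (no phenol red) + 10% FBS; cpd pin-transferred, titration series; 72 h, 37 degrees C; CellTiter-Glo, luminescence. Data normalized, curve-fit.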
Active calls of the source: *; i = inactive; u = inconclusive; x = no result given; [ ] = another dose, or the depositor's remark. The call rests on the fitted dose curve; in most records, active means well fitted curve in the direction sought with a large enough effect; inconclusive means small, poorly fitted or top-dose-only effect, or another doubt; inactive means no such curve, though single readings can be large; an effect the other way counts as inactive or inconclusive. Unless noted, on the % scale 0 is the no-effect control and ±100 the full control effect; potency means the concentration at half of the fitted maximal effect.

SMILES	HT1080-NT tox	KB-3-1 cytotox	HT1080 IDH1KD tx	KB-V1 MDR tox
O=C(CN(c1cc(C(F)(F)F)ccc1Cl)S(=O)(=O)c1ccccc1)NCCc1ccccc1	x	i	x	i
Cc1ccc2c(c1)N(C(=O)CCC(=O)NCc1ccccc1Cl)CC(C)O2 (configuration not stated)	x	i	x	i
Cn1ncc2c(NCCc3ccccc3)nc(Cl)nc21	-10%	u	-22%	4.6µM*
O=[N+]([O-])c1ccc2nc(C3CCCCC3)[nH]c2c1	-2%	i	-13%	i
CCOc1ccc(/C=C/c2ccc3ccccc3[n+]2C)cc1OCC	x	u	x	i
COc1cc(OC)c(S(=O)(=O)Nc2ccccc2N2CCCCC2)cc1NC(C)=O	-2%	i	0%	i
CCOc1cc(/C=C2\SC(=N)N(c3nccs3)C2=O)ccc1OCCN1CCOCC1	-27%	i	u	7.3µM*
CC(C)(C)C(=O)NNC(=O)c1cc(C(C)(C)C)nn1Cc1ccccc1	-6%	u	-16%	i
CC(=O)O[C@H]1C(=O)[C@@]2(C)[C@H]([C@H](OC(=O)c3ccccc3)[C@]3(O)C[C@H](OC(=O)[C@H](O)C(NC(=O)c4ccccc4)c4ccccc4)C(C)=C1C3(C)C)[C@]1(OC(C)=O)CO[C@@H]1C[C@@H]2O (some centres not stated)	u	0.0092µM*	0.0092µM*	u
Cc1ccc(-c2nc3sc(C(N)=O)c(N)c3c3c2CCCC3)cc1	12%	i	2%	u
CCCCCCCCCC[n+]1ccc(/C=C/c2c[nH]c3ccccc23)c2ccccc21	x	8.2µM*	x	u
CCCCCC(=O)N[C@@H](c1ccccc1)[C@@H](O)C(=O)O[C@H]1C[C@@]2(O)[C@@H](OC(=O)c3ccccc3)C3[C@](C)(C(=O)[C@H](OC(C)=O)C(=C1C)C2(C)C)[C@@H](O)C[C@H]1OC[C@@]31OC(C)=O (some centres not stated)	u	0.21µM*	0.0058µM*	u
CCN(CC)CCCNc1ccc(-c2nnc(-c3ccc(OCC(C)C)cc3)o2)cn1	-8%	21µM*	u	u
Cc1ccc(S(=O)(=O)N2CCN(C(=O)CCC(=O)Nc3ccc(Br)c(C)c3)CC2)cc1	-1%	i	-15%	13µM*
CC1=C(C(=O)Nc2ccc(C)cc2C)C(c2ccccc2F)n2nc(SCC(=O)c3ccc(C)cc3)nc2N1 (configuration not stated)	x	i	x	u
CCc1cccc(NC(=O)c2cc3c(=O)oc4ccc(C)cc4c3s2)c1	x	i	x	i
CC(Sc1nc2c(c(=O)[nH]1)CCCC2)C(=O)Nc1cc(C(F)(F)F)ccc1Cl (configuration not stated)	x	i	x	i
CCN(CC)CCNc1ccc(C)c2sc3ccc(O)cc3c(=O)c12	-23%	u	u	4.6µM*
COC(=O)c1c(NS(=O)(=O)Cc2ccccc2)sc2c1CCCC2	2%	i	-3%	u
O=C1CC(SC(=Nc2ccccc2)Nc2ccccc2)C(=O)N1c1cccc(Cl)c1 (configuration not stated)	u	u	23µM*	i
CCC(=O)Nc1cccc(NC(=O)c2ccc(C)c([N+](=O)[O-])c2)c1	4%	i	8%	15µM*
Cc1ccccc1Cn1nnc2c(=O)[nH]c(C3CCCN(C(=O)c4ccc(F)cc4)C3)nc21 (configuration not stated)	x	i	x	u
CCC1(c2ccc(F)cc2)NC(=O)N(CC(=O)Nc2ccc(N3CCCCC3)cc2)C1=O (configuration not stated)	-7%	i	-6%	23µM*
Cc1ccc(N=C2C(=O)Nc3ccccc32)cc1	-1%	i	1%	i
COc1ccc(NS(=O)(=O)c2ccc(-c3cnc(C4CC4)o3)cc2)cc1OC	15µM*	2.1µM*	15µM*	u
SMILES	HT1080-NT tox	KB-3-1 cytotox	HT1080 IDH1KD tx	KB-V1 MDR tox
Fc1ccccc1-c1nc(NCc2ccccc2)c2ccccc2n1	6%	i	-1%	i
CC(C)NC(=O)C1(C)CSCC(=O)N1CCOc1ccccc1 (configuration not stated)	-7%	i	7%	i
Cc1ccc(C)c(/C=C/C(=O)c2ccccc(=O)c2O)c1	u	12µM*	15µM*	8.2µM*
CN(C)c1ncnc2sc(-c3ccccc3)cc12	-8%	u	-27%	u
O=C(CSc1nc2ccccc2c(=O)[nH]1)Nc1ccc([N+](=O)[O-])cc1	u	u	9.2µM*	u
Cc1ccccc1Nc1nc(N)nc(CSc2nc3ccccc3s2)n1	7%	i	6%	16µM*
COc1ccc(-c2nn(-c3ccccc3)cc2CO)cc1	-6%	i	-13%	i
COc1ccc(-c2ccc(-c3noc(C4CCCCC4)n3)c(OC)n2)cc1	-3%	i	0%	16µM*
COc1ccc(Nc2nc(OC)nc(OC)n2)cc1	18%	i	3%	i
CCN(C(=O)CSc1nc2ccccc2n1Cc1ccc(C(=O)OC)cc1)c1ccccc1	x	i	x	i
O=C(CSc1ccc2c(c1)OCCO2)NCCN1C(=O)CSC1=O	0%	i	1%	u
CC(C)(c1ccccc1)c1ccc(OCC(O)CNC2CCN(Cc3ccccc3)CC2)cc1 (configuration not stated)	3.3µM*	u	2.9µM*	18µM*
COc1ccc(CNc2nc3c(-c4ccc(C)cc4)nnn3c3ccccc23)cc1	x	i	x	u
O=C(NC12CC3CC(CC(C3)C1)C2)c1ccc(Br)o1	-11%	i	-24%	i
COc1ccc(NC(=O)c2cc(CN3C(=O)c4ccccc4C3=O)ccc2OC)cn1	u	u	21µM*	u
c1ccc(CNc2nc(-c3cccs3)nc3ccccc23)cc1	u	i	18µM*	i
O=C(CSc1ccc2c(c1)OCCO2)Nc1ncc(Cl)cc1Cl	2%	i	-10%	21µM*
CCOC(=O)c1c(NC(=O)CN2CCN(C)CC2)sc(C(=O)Nc2ccccc2)c1C	u	i	23µM*	i
COCCn1c(C)cc(C(=O)CSc2nncn2-c2ccccc2)c1C	-1%	i	11%	10µM*
O=C(/C=C/c1c(F)cccc1Cl)Nc1ccc(S(=O)(=O)Nc2ncccn2)cc1	0%	i	4%	i
CC1CCN(S(=O)(=O)c2ccc3c(ccn3CC(=O)NCc3ccc(N(C)C)cc3)c2)CC1	x	i	x	i
COc1cc2c(cc1NC(=O)CSc1cccc[n+]1[O-])oc1ccccc12	4%	u	3%	12µM*
CCc1nc2ccccc2n1Cc1ccccc1OC	-20%	u	-1%[9.24 µM]	15µM*
COc1ccc(-c2cn3nc(N4CCCC(C(=O)Nc5cc(C)ccc5C)C4)sc3n2)cc1 (configuration not stated)	x	i	x	i
